Results filed as inconclusive are left out. Entries that show only a call come without a potency. Activity calls are given as the source filed them. The call rests on the fitted dose curve; in most records, active means well fitted curve in the direction sought with a large enough effect; inconclusive means small, poorly fitted or top-dose-only effect, or another doubt; inactive means no such curve, though single readings can be large; an effect the other way counts as inactive or inconclusive.
Experiment: S16 Schwann cell viability assay (CellTiter-Glo assay) (AID 624031); further: nearly all actives have a fitted effect of over 70% in size; further: potency means the concentration at half of the fitted maximal effect
Conditions: S16 rat Schwann cells viability, 24 h; series mostly up to 57.5 µM
In short: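 Cells were seeded at 500-750 per well in phenol red-free DMEM with 10% FBS and left overnight. Compounds or DMSO were pinned in, incubation ran 24 h at 37 °C/5% CO2, then CellTiter-Glo reagent was added and luminescence measured.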

Row | SMILES | Potency
1 | CC(C)[N+](C)(CCC(C(N)=O)(c1ccccc1)c1ccccc1)C(C)C | inactive
2 | NC(=O)OCCCc1ccccc1 | inactive
3 | CC(C)(C)OC(=O)c1ncn2c1[C@@H]1CCCN1C(=O)c1c(Br)cccc1-2 | inactive
4 | CC(C)NCC(O)c1ccc(N)c(C#N)c1 (stereo unspecified) | inactive
5 | C[C@]12C=CC(=O)C=C1CC[C@@H]1[C@@H]2CC[C@@]2(C)[C@H]1CC[C@]2(C)O | inactive
6 | CCCCCCCCCCCC[N+](C)(C)CCOc1ccccc1 | 32.2 µM (active)
7 | COc1ccc(CN2CCNCC2)c(OC)c1OC | inactive
8 | CCC1(CC)C(=O)NC(=O)NC1=O | inactive

Experiment: S16 Schwann cell PMP22 intronic element firefly luciferase assay (AID 624032); further: nearly all actives have a fitted effect of over 30% in size
Conditions: S16 rat Schwann cells, PMP22 element FLuc, 24 h; series mostly up to 57.5 µM
In short: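 Rat S16 Schwann cells stably carrying firefly luciferase driven by a PMP22 intronic element, in 10% FBS, treated 24 h at 37 C. ONE-Glo luminescence normalized to PTC124 control and DMSO (0%); curves classed by r2, magnitude and activity.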

Row | SMILES | Potency
9 | CN1C[C@@H](NS(=O)(=O)N(C)C)C[C@@H]2c3cccc4c3c(cn4C)C[C@H]21 | inactive
10 | CC(C)NCC(O)c1ccc(N)c(C#N)c1 (stereo unspecified) | inactive
11 | CCC1(CC)C(=O)NC(=O)NC1=O | inactive
